From PubChem BioAssay (EPA / NIEHS)
Results filed as inconclusive are left out. Activity calls are given as the source filed them. Rule for the calls: active = hit-call score of the fitted dose curve at least 0.9, where 1 is the maximum; inconclusive = response in the unintended direction; inactive = score below 0.9.

target: human Sirtuin 1 (SIRT1), SIRT1 (gene 23411) (UniProt Q96EB6); assay: NVS_ENZ_hSIRT1: NovaScreen (NVS) Enzymatic Assay for human Sirtuin 1 (SIRT1) (AID 2283219)
Experimental: NVS_ENZ_hSIRT1 is a biochemical, single-readout assay that uses extracted gene-proteins in a cell-free assay. Measurements were taken 1 hour after chemical dosing in a 384-well plate.NVS_ENZ_hSIRT1 is one of one assay component(s) measured or calculated from the NVS_ENZ_hSIRT1 assay. It is designed to make measurements of enzyme activity, a form of enzyme reporter, as detected with fluorescence intensity signals by Fluorescence and electrophoretic mobility shift technology.Data from the assay component NVS_ENZ_hSIRT1 was analyzed into 1 assay endpoint. This assay endpoint, NVS_ENZ_hSIRT1, was analyzed in the positive analysis fitting direction relative to DMSO as the negative control and baseline of activity. Using a type of enzyme reporter, loss-of-signal activity can be used to understand changes in the enzymatic activity as they relate to the gene SIRT1. Furthermore, this assay endpoint can be referred to as a primary readout, because this assay has produced multiple assay endpoints where this one serves a enzymatic activity function. To generalize the intended target to other relatable targets, this assay endpoint is annotated to the hydrolase intended target family, where the subfamily is protein deacetylase.
Binding assays used specific radioligands (tritiated, iodinated) with non-radioactive competitive displacement ligands in agonist or antagonist protocols (as indicated) and various reference compounds and inhibitors to titrate specific binding to receptors and transporters. Most enzyme assays (CYPs, kinases, phosphatases, proteases, HDACs) used recombinant protein and specific substrates (fluorescence mostly, some colorimetric and radioactive) and inhibitors, followed by a biochemical separation of substrate and product. All assays for the biochemical HTS were initially run in duplicate at a single concentration (10 uM for CYP450 assays and 25 uM for all others). Assay-chemical combinations meeting a pre-defined threshold (e.g., 30% inhibition and other criteria defined below) were then run in singleton concentration-response format with maximum concentration of 20 uM for CYPs and 50 uM for all others. Each assay was run with positive and negative controls, and concurrent controls on every plate. The follow-up (secondary) screen tested active chemical-pairs in concentration series, as well as a few additional assays not tested in the primary screen, some selected negative inactives, and several cases re-run in the concentration series for confirmatory purposes.

Sequence of human Sirtuin 1 (SIRT1), SIRT1 (gene 23411) (Q96EB6 whole entry, looked up): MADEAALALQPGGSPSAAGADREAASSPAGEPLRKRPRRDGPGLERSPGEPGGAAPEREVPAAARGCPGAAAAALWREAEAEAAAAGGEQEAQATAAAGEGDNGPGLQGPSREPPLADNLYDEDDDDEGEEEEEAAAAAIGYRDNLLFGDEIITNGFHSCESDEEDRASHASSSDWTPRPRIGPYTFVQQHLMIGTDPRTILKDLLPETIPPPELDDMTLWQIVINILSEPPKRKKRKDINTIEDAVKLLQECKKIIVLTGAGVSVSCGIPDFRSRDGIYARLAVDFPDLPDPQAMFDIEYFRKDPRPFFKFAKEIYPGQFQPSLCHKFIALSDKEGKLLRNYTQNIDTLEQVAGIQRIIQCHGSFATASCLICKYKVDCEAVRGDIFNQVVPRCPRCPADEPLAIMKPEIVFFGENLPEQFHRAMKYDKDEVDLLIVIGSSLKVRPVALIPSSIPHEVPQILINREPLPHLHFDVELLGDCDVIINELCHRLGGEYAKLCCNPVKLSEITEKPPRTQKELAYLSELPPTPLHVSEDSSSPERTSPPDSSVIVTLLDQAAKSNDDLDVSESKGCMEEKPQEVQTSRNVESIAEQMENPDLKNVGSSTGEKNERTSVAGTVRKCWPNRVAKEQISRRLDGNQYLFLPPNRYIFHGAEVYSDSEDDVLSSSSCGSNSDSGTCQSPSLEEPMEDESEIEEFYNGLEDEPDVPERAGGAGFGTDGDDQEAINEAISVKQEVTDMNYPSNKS

Row | Compound | outcome
1 | CC(=O)c1ccccc1 | inactive
2 | NNC(=O)c1ccncc1 | inactive
3 | COCc1nnc(-c2ccc[n+]([O-])c2)n1-c1c(Cl)c(Cl)cc2[nH]c(=O)c(=O)[nH]c12 | inactive
4 | Cn1cc[nH]c1=S | inactive
5 | CCCCCCOC(=O)CC(CC(=O)OCCCCCC)(OC(=O)CCC)C(=O)OCCCCCC | inactive
6 | O=c1[nH]cnc2c1ncn2[C@H]1CC[C@@H](CO)O1 | inactive
7 | NC(N)=O | inactive
8 | CC(C)c1nnc2ccc(-c3ocnc3-c3cc(F)ccc3F)cn12 | inactive
9 | CCCC(CCC)C(=O)O | inactive
10 | CCCCCCCC/C=C\CCCCCCCC(=O)OC[C@@H](O)[C@H]1OC[C@H](O)[C@H]1O | inactive
11 | CCc1cccc(CC)c1N | inactive
12 | Cc1ncc([C@@H](CCCCCCc2ccc3c(n2)NCCC3)CC(=O)O)cn1 | inactive
13 | CCN(CC)C(=S)SSC(=S)N(CC)CC | inactive
